Tgondii IFNg: blocks Toxoplasma gondii growth in the presence of IFN-gamma; Toxoplasma gondii growth in IFN-gamma-treated host cells; stronger effect = lower value; activity change, negative = inhibition, % (test concentration not listed); 69,000 compounds, 3.8% hits; in the data active = activity change below about -70%, passing the limit was not always enough;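 also: host cells are HeLa cells infected with Toxoplasma gondii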
Of the large screens only hits and unclear results are named; the others gave an inactive call; ! = a repeat was not active. This is one part of a sample in which hits are shown more often than they occur.

CCn1c(C2CCCN(C(=O)CCn3nnc4ccccc43)C2)nn(C)c1=O (configuration not stated)	none
CC(C)CC(=O)Nc1ccc(S(=O)(=O)N2CCC3(CC2)Nc2ccccc2-n2cccc23)cc1	none
COc1ccc(N(Cc2nc3ccccc3n2C)C(=O)C2=NNC(=O)CC2)cc1	none
CCCc1nc(C)cc(-c2cccc(NC(C)=O)c2)n1	none
Cc1cccc(Nc2nc(-c3nnc(-c4ccccc4)o3)nc3ccccc23)c1C	none
O=C(CCn1nnc2ccccc21)Nc1nnc(-c2ccc3c(c2)OCO3)s1	Tgondii IFNg -103
CN(Cc1cc(C2CC2)n[nH]1)C(=O)c1cc(Cn2cnc3ccccc32)on1	none
Clc1ccccc1C(c1ccccc1)(c1ccccc1)n1ccnc1	Tgondii IFNg -83!
O=C(NCCc1ccc(Cl)cc1)C(c1ccccc1)c1ccccc1	none
COc1cc(OC)c(NC(=O)N2CCC3(CC2)Nc2cc(F)ccc2-n2cccc23)cc1Cl	none
O=C(c1cc(-c2ccccn2)nc2ccccc12)N(Cc1ccccn1)CC1CCCO1 (configuration not stated)	none
Cc1c(-c2ccc(Cl)cc2)n[nH]c1C(=O)N1CCC2(CN(C)C(=O)O2)C1 (configuration not stated)	none
COc1ccccc1-c1nn(-c2ccc(C(F)(F)F)cn2)c(=O)o1	none
Cc1oc(-c2cccc(Cl)c2)nc1Cn1nnc(C(=O)Nc2ccc(F)c(F)c2)c1C	none
Cc1cccc(CN2CCc3onc(CN(C)C)c3C2)n1	none
CN(C)Cc1noc2c1CN(Cc1nccn1C)CC2	Tgondii IFNg -75
O=C1CN2Cc3c(ccc(Cl)c3Cl)N=C2N1	Tgondii IFNg -83!
Cc1ccc2c(=O)cc(C(=O)NCc3cccnc3-n3ccnc3)oc2c1	none
CS(=O)(=O)CC(=O)N1C[C@H]2CCC[C@]2(COCc2ccncc2)C1	none
COc1ccc(-c2nsc3c(SCc4ccccc4)ncnc23)cc1	none
COc1cc(OC(C)=O)c(-c2cc(OC(C)=O)c(OC)cc2OC(C)=O)cc1OC(C)=O	none
O=S(=O)(c1cccc(Cl)c1)N1CCc2nc(-c3ccccc3)sc2C1	none
COc1ccc(NC(=O)c2nnn(Cc3nc(-c4cccc(OC)c4OC)oc3C)c2C)cc1Cl	none
C[C@@H]1CC[C@H]2[C@@H](C)C(O)O[C@@H]3O[C@]4(C)CC[C@@H]1[C@]32OO4 (some centres not stated)	Tgondii IFNg -82
CC(C)Oc1cc(-c2ccc(S(C)(=O)=O)cc2)nc(N)n1	none
Cc1ccc(Nc2nc(C(=O)NCc3ccccc3)nc3ccccc23)cc1	none
Cc1ccc(Cl)cc1NC(=O)c1nnn(Cc2nc(-c3ccccc3)oc2C)c1C	none
NC(=O)c1cncc(N2CCC(CO)(Cc3ccccc3)CC2)n1	none
CN(C)C(=O)N1CC2CCC(C1)C2C(=O)Nc1cccc(F)c1 (configuration not stated)	none
Cn1c(=O)c(-c2nc(-c3ccc(F)cc3)no2)c(O)c2cc(F)ccc21	none
CC(=O)Nc1ccc(C(=O)N(c2ccc(C)cc2)C2(C(=O)NCc3ccccc3)CCN(C(C)=O)CC2)cc1	none
CCN1c2cc(C)ccc2-n2cccc2C12CCN(C(=O)Nc1cc(F)ccc1F)CC2	none
COc1ccc(Nc2nc(-c3nnc(-c4cccc(C)c4)o3)nc3ccccc23)cc1	none
COc1ccc(C(C)C)cc1CN1CCN(c2ncnc3nc[nH]c23)CC1	none
O=C(Cc1cccc(F)c1)N1CC(C(=O)N2CCCC2)C2(CCOCC2)C1 (configuration not stated)	none
N#Cc1c(F)cccc1Oc1ccccc1	none
O=C(NC1CCc2[nH]c(=O)ccc2C1)C1CCOC1 (configuration not stated)	none
O=C(c1ccccc1)N1CC[C@@H]2Oc3ccccc3S(=O)(=O)N(CC3CC3)[C@@H]2CC1	none
CN1C(=O)c2cc(NC(=O)Cc3cccs3)ccc2OC[C@H]2O[C@@H](CC(=O)NCC3CCCCC3)CC[C@@H]21	none
N#Cc1nc(-c2ccc(C(F)(F)F)cc2)oc1N	Tgondii IFNg -96
FC(F)(F)c1cccc(NC(=S)Nc2csc(C(F)(F)F)c2-c2ccccc2)c1	Tgondii IFNg -97
Cc1cccc(Nc2nc(C(=O)NCc3ccc(C)o3)nc3ccccc23)c1	none
COc1cc(C(=O)NCCc2csc(-c3ccccc3)n2)cc(OC)c1OC	none
N#CCN1CCC(n2cccn2)c2cc(NC(=O)c3ccco3)ccc21 (configuration not stated)	none
O=C(Nc1ccc(Cl)c(Cl)c1Cl)NC1CCSC1 (configuration not stated)	Tgondii IFNg -74.9
O=C1CCC2(CCC(NCc3nccs3)CC2)N1 (configuration not stated)	none
Cc1cc(C)c2c(=O)n(Cc3nc(-c4ccccc4Cl)oc3C)c(=O)n(-c3ccccc3)c2n1	none
O=C(CCCC(=O)NCc1cccs1)NCc1cccs1	none
CCCNC(=O)N1CCC2(CC1)c1cccn1-c1ccc(C)cc1N2CC	none
CC(C)C(=O)N1CCCC(c2nc(CCNC(=O)C3CCC3)cs2)C1 (configuration not stated)	none
